Results filed as inconclusive are left out. Some compounds were tested as several samples or in several runs, with calls that do not always agree. Activity calls are given as the source filed them. Calls follow the shape of the full dose curve.
Molecular target: Acetylcholinesterase (Homo sapiens) (UniProt P22303)
Assay: Acetylcholinesterase (AChE) small molecule antagonists: colormetric cell-based qHTS assay (AID 1347395); also: nearly all actives have a fitted effect of over 30% in size
Conditions: SH-SY5Y cells AChE activity, colorimetric (Ellman); series mostly up to 115 µM; activity, negative = inhibition: at the top concentration
Excerpt: National Center for Advancing Translational Sciences [NCATS]
Division of Preclinical Innovation [DPI]
U.S. Environmental Protection Agency [EPA]
National Institutes of Environmental Health Sciences [NIEHS]
National Toxicology Program [NTP]
U.S. Food and Drug Administration [FDA]
Acetylcholinesterase (AChE) is the primary cholinesterase in the body that hydrolyzes a key neurotransmitter, acetylcholine. Inhibition of AChE activity can lead to neurotoxicity. The known inhibitors include organophosphorous pesticides (OP), chemical warfare agents, drugs, and various phytochemicals.
A homogenous cell-based assay using the Amplite Colormetric acetylcholinesterase assay kit (AAT Bioquest, Sunnyvale, CA) was used to evaluate the chemicals in the Tox21 10K library that inhibit AChE activity. The assay uses 5, 5-dithiobis-(2-nitrobenzoic acid) (DTNB) to quantify the thiocholine produced from the hydrolysis of acetylthiocholine by AChE from the SH-SY5Y cells.
Tox21 Assay Protocol Summary:
For the cell-based AChE assay, 2,000 SH-SY5Y cells in 4 uL/well were dispensed into black, clear-bottom 1536-well plates using a Multidrop Combi dispenser (Thermo Scientific, MA). The assay plates were incubated overnight at 37 C to allow cells to attach to the wells, followed by the transfer of 23 nL of compound or DMSO (vehicle control) by a Pintool Station (Wako Automation, CA). The plates were incubated for 30 min at 37 C and 5% CO2, followed by the addition of 4 uL of detection cocktail solution (DTNB, acetylthiocholine) into each well using a Flying Reagent Dispenser (Beckman Coulter, CA) and then 90 min incubation at 37 C.
% is scaled to controls: 0 for no effect and ±100 for the full control effect; potency is read from the fitted curve at half-maximal effect.

Acetylcholinesterase (Homo sapiens), sequence (P22303 whole entry, looked up): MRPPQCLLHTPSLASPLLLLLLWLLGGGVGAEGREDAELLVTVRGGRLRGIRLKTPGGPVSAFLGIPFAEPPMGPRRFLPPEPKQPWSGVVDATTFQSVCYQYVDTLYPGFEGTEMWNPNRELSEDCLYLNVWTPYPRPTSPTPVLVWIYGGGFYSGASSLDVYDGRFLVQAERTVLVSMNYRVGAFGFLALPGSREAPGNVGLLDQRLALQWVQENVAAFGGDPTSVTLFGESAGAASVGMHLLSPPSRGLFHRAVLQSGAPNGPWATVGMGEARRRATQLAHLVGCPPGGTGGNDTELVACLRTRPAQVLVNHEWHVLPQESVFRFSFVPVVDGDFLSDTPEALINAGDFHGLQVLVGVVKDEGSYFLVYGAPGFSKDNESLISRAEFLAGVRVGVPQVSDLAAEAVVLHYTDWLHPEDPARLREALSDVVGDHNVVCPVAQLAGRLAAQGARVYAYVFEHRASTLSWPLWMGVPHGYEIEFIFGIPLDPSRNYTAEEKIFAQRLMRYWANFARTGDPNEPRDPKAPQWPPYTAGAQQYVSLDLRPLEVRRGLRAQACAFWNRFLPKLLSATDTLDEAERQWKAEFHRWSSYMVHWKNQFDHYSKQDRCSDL

| Structure (SMILES) | Potency | activity, negative = inhibition | outcome |
| --- | --- | --- | --- |
| CC(=O)CCc1ccccc1 | inactive |  |  |
| C[C@@H]1CC(=O)NN=C1c1ccc(NN=C(C#N)C#N)cc1 | inactive |  |  |
| CN(C)c1ccncc1 |  | -9.37% (inactive) |  |
| COc1ccc(N=[N+]([O-])c2ccc(OC)cc2)cc1 |  | 4.87% (inactive) |  |
| COc1ccc(C#N)cc1 |  | -1.99% (inactive) |  |
| OCc1ccccc1 | 39.4 µM (active) and inactive |  |  |
| CC(C)(C#N)c1cc(Cn2cncn2)cc(C(C)(C)C#N)c1 | inactive |  |  |
| Nc1cccc2c1CN(C1CCC(=O)NC1=O)C2=O (stereo not given) |  | 3.3% [at 52.9 µM] (inactive) |  |
| O=C(Oc1ccccc1)c1ccc2ccccc2c1O |  | -1.52% (inactive) |  |
| CC(C)CCCCCCOC(=O)c1ccc(C(=O)OCCCCCCC(C)C)c(C(=O)OCCCCCCC(C)C)c1 |  | -6.65% (inactive) |  |
| CN1CCN(N)CC1 |  | 3.88% [at 52.9 µM] (inactive) |  |
| O=c1[nH]c2cc(C(F)(F)F)c(N3CCOCC3)cc2n(CP(=O)(O)O)c1=O |  | 0.589% [at 52.9 µM] (inactive) |  |
| Cc1cnc(C(=O)NCCc2ccc(S(=O)(=O)NC(=O)NC3CCCCC3)cc2)cn1 | inactive |  |  |
| O=C(O)c1ccc2c(c1)C(=O)OC2=O | inactive |  |  |
| CCCCCCCCCc1ccc(OCCOCCO)cc1 |  | -0.553% [at 52.9 µM] (inactive) |  |
| O=C(O)Cc1csc(-c2ccc(Cl)cc2)n1 |  | 1.2% [at 52.9 µM] (inactive) |  |
| CCOC(=O)/C=C\C(=O)OCC | inactive |  |  |
| CCC(C)(C)CC |  | 1.08% (inactive) |  |
| O=S(=O)(O)c1cccc2c(S(=O)(=O)O)cccc12 |  | 0.0931% (inactive) |  |
| C=C(C)C(=O)OC(C)C |  | 2.26% (inactive) |  |

| Structure (SMILES) | Potency | activity, negative = inhibition | outcome |
| --- | --- | --- | --- |
| C=CCNc1nc(NCC=C)nc(N2CCN(C(c3ccc(F)cc3)c3ccc(F)cc3)CC2)n1 |  |  | inactive |
| COC(=O)c1ccccc1OC |  | 1.58% (inactive) |  |
| COC(=O)c1ccccc1O | inactive |  |  |
| CC(=O)CC(C)=O |  | 3.98% (inactive) |  |
| Cc1ccc(Cl)cc1 | inactive |  |  |
| CCCCC1CCC(=O)O1 (stereo not given) |  | 2.34% (inactive) |  |
| NNc1nc(-c2ccc([N+](=O)[O-])cc2)cs1 |  | 1.63% (inactive) |  |
| COc1cc(/C=C/C(N)=O)cc(OC)c1OC |  | 1.06% [at 52.9 µM] (inactive) |  |
| O=C(O)CCCCCCCCC(=O)O | inactive |  |  |
| NC(=O)c1cnccn1 | inactive |  |  |
| O=C(O)C1=NN(c2ccc(S(=O)(=O)O)cc2)C(=O)C1 | inactive |  |  |
| C=CC(C)(CCC=C(C)C)OC(=O)/C=C/c1ccccc1 (stereo not given) |  | -0.301% (inactive) |  |
| OC[C@H](Cc1cccc(O)c1)[C@H](CO)Cc1cccc(O)c1 |  | 2.76% (inactive) |  |
| OCCOc1cccc(OCCO)c1 |  | -2.23% (inactive) |  |
| COc1ccc(O)cc1 | inactive |  |  |
| CN=C(NC#N)Nc1ccc(C2=NNC(=O)CC2C)cc1 (stereo not given) |  | 2.05% [at 52.9 µM] (inactive) |  |
| CC1(C)[C@H]2CC[C@]1(C)C(=O)C2 |  | 1.91% (inactive) |  |
| CCCCCC1CCCC(=O)O1 (stereo not given) |  | 8.23% (inactive) |  |
| CC(=O)O[C@H]1C[C@@H]2CC[C@@]1(C)C2(C)C |  | -1.72% (inactive) |  |
| Cc1ccc(C(=O)O)cc1 |  | 0.177% (inactive) |  |

Reference: PubChem BioAssay (Tox21)
